Reference: article PMC12820563, “FoxP3 forms a head-to-head dimer in vivo and stabilizes its multimerization on adjacent microsatellites”
In all, about 16,000 sequences were measured (“rpm ratio (pull-down/input)”: median about 0.5, highest 2% from about 5.5 on). This excerpt belongs to a sample that is enriched for the highest values.

The sequences below were run against T1, MBP-FoxP3dN (Mus musculus, UniProt Q99JB6 188-423) (assay: PD-seq (MBP pull-down with sequencing); 20 mM Tris-HCl pH 7.5, 100 mM NaCl, 1.5 mM MgCl2, 0.4 uM protein, 0.1 uM dsDNA library, 30 min, room temperature, amylose pull-down; high values mean tight binding). Conditions: protein: recombinant; tags: His6-MBP; chain copies: 2; dsDNA, one strand shown.
T1 sequence: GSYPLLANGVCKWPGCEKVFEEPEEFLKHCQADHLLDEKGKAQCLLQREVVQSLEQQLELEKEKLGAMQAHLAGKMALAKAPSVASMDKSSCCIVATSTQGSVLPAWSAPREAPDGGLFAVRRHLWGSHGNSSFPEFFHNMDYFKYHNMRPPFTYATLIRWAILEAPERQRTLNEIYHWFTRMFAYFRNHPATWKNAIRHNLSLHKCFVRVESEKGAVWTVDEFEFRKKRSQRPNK
How it was run: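 A fragment of mouse FoxP3 or FoxP1 without its N-terminus, carrying a His6-MBP tag and produced in E. coli, was combined at 0.4 µM with a 0.1 µM degenerate double-stranded DNA library filled in with Klenow. The mixture sat for 30 min at room temperature in Tris pH 7.5 buffer containing NaCl and MgCl2. Protein–DNA complexes were captured on amylose resin, washed three times, and the DNA was freed with proteinase K, barcoded by PCR and sequenced on Illumina. Binding is expressed as reads-per-million enrichment of pull-down over input, with replicates pooled.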

Sequence	binding signal
GATGATTGTTCTCCCAGCTGATGAATTATGATTTTCGAGTAAACAAATTTTCCTAATCTTTCTGTTCAAGCGCCATCTAC	1.8 RPM ratio (pull-down/input)
GATGATTGTTCTCCCAGCTGATGAATTATGATGTTCGAGTAAACAAATTTTCCTAATCTTTCTGTTCAAGCGCCATCTAC	3.29 RPM ratio (pull-down/input)
GATGATTGTTCTCCCAGCTGATGAATTTTTGTGCTCGAGTAAACAAATTTTCCTAATCTTTCTGTTCAAGCGCCATCTAC	0.442 RPM ratio (pull-down/input)
GATGATTGTTCTCCCAGCTGATGAATTATAACCGTCGAGTAAACAAATTTTCCTAATCTTTCTGTTCAAGCGCCATCTAC	0.364 RPM ratio (pull-down/input)
GATGATTGTTCTCCCAGCTGATGAATTATTACATTCGAGTAAACAAATTTTCCTAATCTTTCTGTTCAAGCGCCATCTAC	0.591 RPM ratio (pull-down/input)
GATGATTGTTCTCCCAGCTGATGAATTTTTATTTTCGAGTAAACAAATTTTCCTAATCTTTCTGTTCAAGCGCCATCTAC	0.838 RPM ratio (pull-down/input)
GATGATTGTTCTCCCAGCTGATGAATTTTGGCATTCGAGTAAACAAATTTTCCTAATCTTTCTGTTCAAGCGCCATCTAC	5.56 RPM ratio (pull-down/input)
GATGATTGTTCTCCCAGCTGATGAATTAGAGATGTCGAGTAAACAAATTTTCCTAATCTTTCTGTTCAAGCGCCATCTAC	0.424 RPM ratio (pull-down/input)
GATGATTGTTCTCCCAGCTGATGAATTAAGTGAATCGAGTAAACAAATTTTCCTAATCTTTCTGTTCAAGCGCCATCTAC	0.328 RPM ratio (pull-down/input)
GATGATTGTTCTCCCAGCTGATGAATTTTTTTTCTCGAGTAAACAAATTTTCCTAATCTTTCTGTTCAAGCGCCATCTAC	0.267 RPM ratio (pull-down/input)
GATGATTGTTCTCCCAGCTGATGAATTCGTGTTGTCGAGTAAACAAATTTTCCTAATCTTTCTGTTCAAGCGCCATCTAC	2.75 RPM ratio (pull-down/input)
GATGATTGTTCTCCCAGCTGATGAATTGTGTTTGTCGAGTAAACAAATTTTCCTAATCTTTCTGTTCAAGCGCCATCTAC	8.45 RPM ratio (pull-down/input)
GATGATTGTTCTCCCAGCTGATGAATTTTTTACATCGAGTAAACAAATTTTCCTAATCTTTCTGTTCAAGCGCCATCTAC	0.25 RPM ratio (pull-down/input)
GATGATTGTTCTCCCAGCTGATGAATTTATTTGATCGAGTAAACAAATTTTCCTAATCTTTCTGTTCAAGCGCCATCTAC	2.62 RPM ratio (pull-down/input)
GATGATTGTTCTCCCAGCTGATGAATTTGCCCTGTCGAGTAAACAAATTTTCCTAATCTTTCTGTTCAAGCGCCATCTAC	0.487 RPM ratio (pull-down/input)
GATGATTGTTCTCCCAGCTGATGAATTTAATTTGTCGAGTAAACAAATTTTCCTAATCTTTCTGTTCAAGCGCCATCTAC	3.39 RPM ratio (pull-down/input)
GATGATTGTTCTCCCAGCTGATGAATTTGTGTTCTCGAGTAAACAAATTTTCCTAATCTTTCTGTTCAAGCGCCATCTAC	6.29 RPM ratio (pull-down/input)

Sequence	binding signal
GATGATTGTTCTCCCAGCTGATGAATTTGGCCATTCGAGTAAACAAATTTTCCTAATCTTTCTGTTCAAGCGCCATCTAC	4.06 RPM ratio (pull-down/input)
GATGATTGTTCTCCCAGCTGATGAATTGATCTTGTCGAGTAAACAAATTTTCCTAATCTTTCTGTTCAAGCGCCATCTAC	0.293 RPM ratio (pull-down/input)
GATGATTGTTCTCCCAGCTGATGAATTGACCGAATCGAGTAAACAAATTTTCCTAATCTTTCTGTTCAAGCGCCATCTAC	0.227 RPM ratio (pull-down/input)
GATGATTGTTCTCCCAGCTGATGAATTGACACTCTCGAGTAAACAAATTTTCCTAATCTTTCTGTTCAAGCGCCATCTAC	0.6 RPM ratio (pull-down/input)
GATGATTGTTCTCCCAGCTGATGAATTGCTTTATTCGAGTAAACAAATTTTCCTAATCTTTCTGTTCAAGCGCCATCTAC	1.09 RPM ratio (pull-down/input)
GATGATTGTTCTCCCAGCTGATGAATTAAATACATCGAGTAAACAAATTTTCCTAATCTTTCTGTTCAAGCGCCATCTAC	0.687 RPM ratio (pull-down/input)
GATGATTGTTCTCCCAGCTGATGAATTTCGTCAATCGAGTAAACAAATTTTCCTAATCTTTCTGTTCAAGCGCCATCTAC	0.411 RPM ratio (pull-down/input)
GATGATTGTTCTCCCAGCTGATGAATTTGCTATTTCGAGTAAACAAATTTTCCTAATCTTTCTGTTCAAGCGCCATCTAC	5.54 RPM ratio (pull-down/input)
GATGATTGTTCTCCCAGCTGATGAATTGATGACATCGAGTAAACAAATTTTCCTAATCTTTCTGTTCAAGCGCCATCTAC	1.05 RPM ratio (pull-down/input)
GATGATTGTTCTCCCAGCTGATGAATTACCCAACTCGAGTAAACAAATTTTCCTAATCTTTCTGTTCAAGCGCCATCTAC	0.253 RPM ratio (pull-down/input)
GATGATTGTTCTCCCAGCTGATGAATTTACTTTCTCGAGTAAACAAATTTTCCTAATCTTTCTGTTCAAGCGCCATCTAC	1.32 RPM ratio (pull-down/input)
GATGATTGTTCTCCCAGCTGATGAATTCCGGCATTCGAGTAAACAAATTTTCCTAATCTTTCTGTTCAAGCGCCATCTAC	4.43 RPM ratio (pull-down/input)
GATGATTGTTCTCCCAGCTGATGAATTTGATTATTCGAGTAAACAAATTTTCCTAATCTTTCTGTTCAAGCGCCATCTAC	4.96 RPM ratio (pull-down/input)
GATGATTGTTCTCCCAGCTGATGAATTTGATTTCTCGAGTAAACAAATTTTCCTAATCTTTCTGTTCAAGCGCCATCTAC	4.02 RPM ratio (pull-down/input)
GATGATTGTTCTCCCAGCTGATGAATTGCAGCATTCGAGTAAACAAATTTTCCTAATCTTTCTGTTCAAGCGCCATCTAC	5.93 RPM ratio (pull-down/input)
GATGATTGTTCTCCCAGCTGATGAATTACTGAATTCGAGTAAACAAATTTTCCTAATCTTTCTGTTCAAGCGCCATCTAC	0.586 RPM ratio (pull-down/input)
